Experimental data reported in ChEMBL document CHEMBL3988442, “University of Dundee, Small-Polar-MMV Screening Library” (2021).
Hit rate of the full screen: of about 48,000 compounds, about 13,000 (27%) showed an effect of 50% or more. The list shows a part of the results.

These molecules were tested on Wolbachia pipientis (assay: Anti-Wolbachia Cell-Based Screen). Conditions: 5 µM.
Type: functional
Set-up: scale not given: in the data most compounds retested in dose-response had high values

SMILES	Percent Effect [%]
O=C(NCC1CC[C@@]2(CNCCOC2)O1)c1cnccn1 (stereo partly specified)	-4.727
Cc1ccc(C(=O)N(Cc2cccnc2)C[C@@H]2CCC(=O)N2)s1	6.518
CC(=O)N1CCC(C(=O)Nc2nnc(C(F)(F)F)[nH]2)CC1	-2.768
CCN(C)C(=O)c1ccc(N(C)Cc2cc(-c3ccncc3)no2)nc1	-25.61
CN(C)c1ncc(-c2cc(C(=O)NCCC#N)n(CC3CC3)c2)cn1.O=C(O)C(F)(F)F	101.1
CCc1nc(CN2CCCC(NCc3nnc(C4CC4)o3)C2)no1 (stereo unspecified)	5.014
CCOc1ccc(C(F)(F)F)cc1NCc1nc(C)c(C)o1	-3.649
CC(C)C(=O)N1CCCC(c2cncc(Oc3cccnc3)n2)C1 (stereo unspecified)	130.5
Cc1ccc(N2CC[C@H]3OCC[C@@]3(C(=O)N3CCCO3)C2)nn1	93.84
CCC(CO)N(Cc1ccco1)C(=O)c1ccc(F)cc1Cl (stereo unspecified)	-20.92
CCn1cnnc1C1CCN(C(=O)c2ccoc2C)CC1	104.9
Cc1csc(CN(C)C(=O)c2cccc(CCC(C)(C)O)c2)n1	-10.56
CCc1nnc2n1CCN(C(=O)c1ccc(C(F)(F)F)nc1C)C2	5.32
O=C(CN1CCOCC1CC(=O)c1ccco1)NCc1ccccn1 (stereo unspecified)	-22.29
COCc1nn(CC2CC2)c2c1CN(C(=O)c1ccno1)CC2	1.769
CCn1c(CN(C)C)nnc1C1CCN(Cc2ccc(C)s2)CC1	-25.38
Cc1cccc(N2CC3(CCN(Cc4nccn4C)C3)CC2=O)c1.O=C(O)C(F)(F)F (stereo unspecified)	3.528
Clc1ccc(OCCN2CCN(CCn3cncn3)CC2)cc1	-7.454
Cc1cccc(CN2CCN(C(=O)[C@@H]3CSCN3C)CC2)c1	0.2793
Cc1cc(C)c(C)c(OCCCNC(=O)NC(C)c2nncn2C)c1 (stereo unspecified)	4.914
CN(C)CCN1CCO[C@@H]2CN(C(=O)Cc3ccsc3)CC[C@@H]2C1	102.6
O=C(c1cc(Cl)cc(Cl)c1)N1CCN(c2nccs2)CC1	-10.96
CC(C)Cc1noc(CN2CCN(C(=O)c3cccc(F)c3)CC2)n1	1.261
CN1CCC(N[C@@H]2CO[C@H](CNC(=O)C3CCCC3)[C@H]2O)CC1	-10.26
CCc1cnc(N2C[C@H]3CN(Cc4csc(C)n4)C(=O)[C@H]3C2)nc1.O=C(O)C(F)(F)F	-9.51
Cc1cc(N2CCC(O)(CN(C)C(=O)CCN)C2)c2cnccc2n1 (stereo unspecified)	98.27

SMILES	Percent Effect [%]
CC(C)C(=O)N1CCN(Cc2ccccn2)CC2(CC(=O)N(C)C2)C1.O=C(O)C(F)(F)F.O=C(O)C(F)(F)F (stereo unspecified)	98.24
CCCn1cnnc1CNC(=O)CC1C(=O)NCCN1CC=C(C)C (stereo unspecified)	0.5151
Cc1nnc(NC(=O)CN2CCOC(Cn3cccn3)C2)s1 (stereo unspecified)	-11.4
Cc1cccc(CNC(Cn2cncn2)c2ccccc2)c1C (stereo unspecified)	-43.08
O=C([C@H]1COC[C@H]2CN(C3CCCC3)C[C@H]21)N1CCOCC1	-18.92
Cc1ccc(N2CCCC(N(C)c3ncnc4c3CCC4)C2)nn1 (stereo unspecified)	40.92
Cc1ccc(CN2CCO[C@@H]3C[C@@H](C(=O)NC(C)C)C[C@H]32)o1.O=C(O)C(F)(F)F	-8.614
O=C(NC1CCS(=O)(=O)C1)c1sccc1OC(F)F (stereo unspecified)	15.29
NC(=O)CN1CCN(S(=O)(=O)N2CCCC2c2ccco2)CC1 (stereo unspecified)	-1.711
CCCc1cc(CNc2cc(CCC)nc3ccnn23)on1	-13.04
COc1cccc(F)c1C(=O)N1C[C@@H](CN(C)CCO)[C@@H](CO)C1	0.09463
O=C(Cn1c(=O)n(Cc2ccco2)c2ncccc21)NC1CCCC1	120
CC(C)(C)OCCN1CCCC1c1nc(Cc2ccc(F)cc2)no1 (stereo unspecified)	28.24
CCCN(CC1COc2ccccc2O1)C(=O)C1=NN(C)C(=O)CC1 (stereo unspecified)	-3.876
CC(C)N1CCOC(CC(=O)N2CCCN(c3ccc(F)cc3)CC2)C1 (stereo unspecified)	103.5
CN(C)CC1CSCCCN1C(=O)c1ccc(-c2ccccc2)cc1 (stereo unspecified)	105.9
NC(=O)CCN(C(=O)c1cccc2c1OCO2)c1ccccc1	16.64
CN1CC[C@H](c2ccccc2)[C@@H]2[C@H]1CCCCN2C(=O)c1cnccn1	-5.726
O=C(NCC1CC1)[C@@H]1CC[C@@H]2[C@@H](CCN2Cc2ccc(F)c(F)c2)O1.O=C(O)C(F)(F)F	110.1
CCc1ccc(CNC(=O)CCNS(=O)(=O)c2cn(C)c(C)n2)s1	-8.825
O=C(O)Cn1nc(C2CC2)c2c(-c3ccco3)ccnc21	121.5
CN(Cc1cc(-c2cccnc2)no1)C(=O)c1cccn1C	-14.42
Cc1ccc(-c2nccn2-c2ccc(OC3CCN(C)CC3)cc2)o1	109.9
CCc1ccc(CN2Cc3nccn3CC(Cn3cncn3)C2)o1.O=C(O)C(F)(F)F (stereo unspecified)	101.6
CC(=O)N1CCC2(CC1)COC(COCc1ccccn1)C2.O=C(O)C(F)(F)F (stereo unspecified)	-3.959
O=C(O)C1c2nc[nH]c2CCN1Cc1cc(-c2ccccc2)no1 (stereo unspecified)	-8.907

SMILES	Percent Effect [%]
Cn1cccc(NC(=O)N2CCC(CSc3ccccc3)C2)c1=O (stereo unspecified)	-5.186
COc1ncccc1CNC(=O)NC1CCOc2ccccc21 (stereo unspecified)	3.95
C1CCc2nnc(CNc3nc(C4CC4)nc4c3CCNCC4)n2CC1	99.26
CCCc1nc(N2CCN(CC)CC2)c2c(n1)c(C)nn2CC	-11.71
Cl.O=C(C1CCCCC1)N1CCC2(CC1)CNCc1ccccc12	2.33
CCc1ccccc1OCCN(C)C(=O)CN1CCCC1	-0.4334
COc1cccc(CN2CCC(CO)(Cc3ccc(Cl)cc3)CC2)c1O	-4.953
CCN1CCNC(=O)C12CCN(S(=O)(=O)c1ccc(F)cc1)CC2	-6
CC(=O)N1CCn2c(-c3ccccc3)cnc2C12CCNCC2.O=C(O)C(F)(F)F.O=C(O)C(F)(F)F	-11.86
CN(C)CCOCC1CN(CC2CCOCC2)Cc2nnn(C)c21.O=C(O)C(F)(F)F.O=C(O)C(F)(F)F (stereo unspecified)	0.5849
CCOCCCC(=O)NCc1ccc(N2CCCCC2)cc1	1.636
O=c1cc(N2CCc3ccccc3C2)cnn1CCC1CCOC1 (stereo unspecified)	5.025
CCc1ccc(O)c(C(=O)NC2CCN(S(=O)(=O)CC)CC2)c1	-4.06
COCCc1noc(Cn2ccc3ccccc3c2=O)n1	-26.03
CS(=O)(=O)c1ccc2c(c1)N(C(=O)Cc1cccc(F)c1)CCC2	1.079
Cc1cnn(CC2CCCN2C(=O)CCc2c(C)nn(C)c2C)c1 (stereo unspecified)	103.1
NS(=O)(=O)CCNC(=O)c1nnn(-c2ccccc2)c1C1CC1	-6.368
CC(C)(C)[S+]([O-])CCNC(=O)c1ccc(Cl)c2cccnc12 (stereo unspecified)	-0.5335
Cn1c(NCC(=O)N2CCCC2)c(C#N)c(=O)n(C)c1=O	6.318
CCOCC(=O)Nc1nccn1Cc1ccc(Br)cc1	-3.698
NC(=O)NC(=O)CCN1C(=O)CC(Cc2ccc(F)cc2)C1=O (stereo unspecified)	2.732
CCCN1CCC(c2nc3ccc(NCc4ccccc4)cn3n2)CC1.O=C(O)C(F)(F)F.O=C(O)C(F)(F)F	-22.92
CCN(CC(F)(F)F)C(=O)C1CCCN(Cc2ccccn2)C1 (stereo unspecified)	10.59
CC(C)Cc1noc(CN(C)c2cc(N(C)C)ncn2)n1	110.5
CCc1cc(NCCCC2CCOC2)n2nccc2n1 (stereo unspecified)	-1.009
CCn1ncc(NC(=O)c2cc(C3CC3)nc3c2c(C)nn3C)c1C	0.1323

SMILES	Percent Effect [%]
O=C(c1cccnc1)N1CCCC(c2ccnc3nccn23)C1 (stereo unspecified)	79.76
CCN(CC(=O)NC)S(=O)(=O)c1cnc2c(c1)c(C)nn2C	-1.026
CN1CC(Nc2nc3c(cnn3-c3ccccc3)c(=O)[nH]2)CCC1=O (stereo unspecified)	9.222
O=C1c2cccnc2OC(CN2CCOCC2)CN1Cc1cccs1 (stereo unspecified)	106
CCc1cc(NCCC(F)(F)F)nc(N2CCOCC2)n1	-15.1
CO[C@H]1CN(Cc2cccc(C#N)c2)[C@@H]2COC[C@H]12.O=C(O)C(F)(F)F	-6.68
Cl.Nc1nc(Nc2ccccc2)cc(N2CCNCC2)n1	122.8
Cc1cccc(C)c1Oc1ncccc1CNC(=O)C1COC(=O)N1 (stereo unspecified)	89.56
CN(C)c1nccc(CNS(=O)(=O)c2ccc(F)c(Cl)c2)n1	-4.41
Cc1ccc(C(=O)O)cc1-c1cccc2c1CCNC2	128.8
CCOc1ccccc1-c1noc(CN2CCCC(O)C2)n1 (stereo unspecified)	-2.765
CC(C)(C)n1cc(CNc2ccc(CNS(C)(=O)=O)cc2)cn1	115
CCOCc1ncn2c1CN(C(=O)c1ccoc1)CC2	-9.138
CCOCCNS(=O)(=O)c1ccc2c3c1CCCN3C(=O)CO2	17.61
CCOc1ccc(SCCNS(=O)(=O)CC)cc1	37.47
CC(C)NC(=O)CCNC(=O)Nc1cccc(-c2nccn2C)c1	-18.82
NC(=O)c1ccc(OCCCN2C[C@H](C3CC3)[C@@H](N)C2)cc1	-11.21
O=C(COC1CCCC1)N1CCC(C(O)c2ccc(F)cc2)CC1 (stereo unspecified)	6.854
CCN(Cc1ccc2c(c1)OCCO2)S(=O)(=O)N(C)C(C)C	-1.208
Cc1cc(CN2CCC(C3CCN(CCc4ccccc4)C3)CC2)[nH]n1 (stereo unspecified)	-6.326
CCN(CC)c1nc2sc(C(=O)NCC(=O)OC)cc2s1	-6.557
Cc1nc(NC(=O)NCc2cccnc2NCCN(C)C)sc1C	-3.378
CCNc1ncc(C(=O)Nc2nnc(N3CCCCC3)[nH]2)s1	22.13
